# Data reported in article PMC8384837, “Expanding the binding specificity for RNA recognition by a PUF domain”.
# Key:
# Experiment in all cases: yeast three-hybrid, YBZ-1, SC-Leu-His + 0.5 mM 3-AT, 4 days
# Settings in all cases: tags: N-Gal4 AD-HA kept; label: inside an RPR1-promoter hybrid RNA with tandem MS2 sites; ssRNA
# PUM1 PUF domain R3-EWV = PUM1 PUF domain R3-EWV (Homo sapiens, UniProt Q14671 828-1176, C935E;R936W;Q939V)
# Method in brief: (§1)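 Matching RNA elements and Pumilio-1 PUF domain libraries, randomized at the three base-contacting residues of every repeat, were co-expressed from a centromeric plasmid in strain YBZ-1 (LexA–MS2 coat fusion, HIS3 reporter). The repeat regions were PCR-amplified and Illumina-sequenced from cells grown four days on SC-Leu (input) or SC-Leu-His + 0.5 mM 3-AT (selection). The interaction score is the log change in variant frequency from input to selection. It is computed in log2, with a pseudocount of 1 for absent variants.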
# PUM1 PUF domain R3-YCG = PUM1 PUF domain R3-YCG (Homo sapiens, UniProt Q14671 828-1176, C935Y;R936C;Q939G)
# Method in brief: as §1
# PUM1 PUF domain R3-GWP = PUM1 PUF domain R3-GWP (Homo sapiens, UniProt Q14671 828-1176, C935G;R936W;Q939P)
# Method in brief: as §1
# PUM1 PUF domain R4-WFS = PUM1 PUF domain R4-WFS (Homo sapiens, UniProt Q14671 828-1176, N971W;H972F;Q975S)
# Method in brief: as §1
# PUM1 PUF domain R4-GNH = PUM1 PUF domain R4-GNH (Homo sapiens, UniProt Q14671 828-1176, N971G;H972N;Q975H)
# Method in brief: as §1
# PUM1 PUF domain R5-RPC = PUM1 PUF domain R5-RPC (Homo sapiens, UniProt Q14671 828-1176, C1007R;R1008P;Q1011C)
# Method in brief: as §1
# PUM1 PUF domain R3-ARI = PUM1 PUF domain R3-ARI (Homo sapiens, UniProt Q14671 828-1176, C935A;Q939I)
# Method in brief: as §1
sequence,measurement,setting,value
GGCUAGAACUAGUGGAUCCCCCGGCGCCCGGCGGCUCGAGCCCGGGUAAGUGUAAGUAGUCUGCAUGCCGCCGGGCGCCAUGCCUGCAGGUCGACUCUAGAAAACAUG,binding signal,PUM1 PUF domain R3-EWV,2.9 log2 enrichment (interaction score)
same,binding signal,PUM1 PUF domain R3-YCG,4.58 log2 enrichment (interaction score)
same,binding signal,PUM1 PUF domain R3-GWP,5.41 log2 enrichment (interaction score)
GGCUAGAACUAGUGGAUCCCCCGGCGCCCGGCGGCUCGAGCCCGGGUAAGUGUAUAUAGUCUGCAUGCCGCCGGGCGCCAUGCCUGCAGGUCGACUCUAGAAAACAUG,binding signal,PUM1 PUF domain R4-WFS,3.06 log2 enrichment (interaction score)
same,binding signal,PUM1 PUF domain R4-GNH,3.07 log2 enrichment (interaction score)
GGCUAGAACUAGUGGAUCCCCCGGCGCCCGGCGGCUCGAGCCCGGGUAAGUGUCAAUAGUCUGCAUGCCGCCGGGCGCCAUGCCUGCAGGUCGACUCUAGAAAACAUG,binding signal,PUM1 PUF domain R5-RPC,1.49 log2 enrichment (interaction score)
GGCUAGAACUAGUGGAUCCCCCGGCGCCCGGCGGCUCGAGCCCGGGUAAGUGUAAUUAGUCUGCAUGCCGCCGGGCGCCAUGCCUGCAGGUCGACUCUAGAAAACAUG,binding signal,PUM1 PUF domain R3-EWV,2.82 log2 enrichment (interaction score)
same,binding signal,PUM1 PUF domain R3-GWP,4.22 log2 enrichment (interaction score)
same,binding signal,PUM1 PUF domain R3-ARI,2.15 log2 enrichment (interaction score)
GGCUAGAACUAGUGGAUCCCCCGGCGCCCGGCGGCUCGAGCCCGGGUAAGUGUUAAUAGUCUGCAUGCCGCCGGGCGCCAUGCCUGCAGGUCGACUCUAGAAAACAUG,binding signal,PUM1 PUF domain R5-RPC,2.17 log2 enrichment (interaction score)
